Where “and” joins values, the source holds several entries; their conditions need not be identical. Equal values may be shown once. Records with an inconclusive call do not appear. Entries that show only a call come without a potency. Unmarked numbers belong to inactive results. Calls of active or inactive are those of the source. The call rests on the fitted dose curve; in most records, active means well fitted curve in the direction sought with a large enough effect; inconclusive means small, poorly fitted or top-dose-only effect, or another doubt; inactive means no such curve, though single readings can be large; an effect the other way counts as inactive or inconclusive. Numbered stars: 1 amine (or outer) side, 2 acyl side, 3 side chain; on linkers, the order of the positions; unused ones are H or OH. Square brackets hold non-standard residues; d marks the D form. Peptide text beside a SMILES is read from it. Ala(indol-2-yl) = N[C@@H](Cc1cc2ccccc2[nH]1)C(=O)O; X5 = O=C([C@@H](CC(O)CCl)O[*:1])[*:2]; aIle = CC[C@@H](C)[C@H](N)C(=O)O; NMeV = CN[C@H](C(=O)O)C(C)C; NMeA = CN[C@@H](C)C(=O)O; Aib = CC(C)(N)C(=O)O; βAla = NCCC(=O)O
Legend:
[1] = target: Cellular tumor antigen p53 (Homo sapiens) (UniProt P04637); assay: Primary qHTS for small molecule compounds that upregulate eGFP-tagged delta133p53alpha (in N-terminal) cells. (AID 2060322); settings: NCI-H358 eGFP-delta133p53alpha fluorescence, 24 h; activation: stronger effect = higher value; further: nearly all actives have a fitted effect of over 75% in size; further: potency means the concentration at half of the fitted maximal effect; on activation: series mostly up to about 56 µM
In short: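 NCI-H358 cells pre-induced 24 h with 10 ng/ml doxycycline to express N-terminal eGFP-delta133p53alpha, then dosed 24 h at 37C without doxycycline; fixed, Hoechst-stained, GFP intensity by laser scanning cytometry, normalized to DMSO (0%) and 57.5 uM 5-azacytidine (100%).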

[2] = target: Aldehyde dehydrogenase, mitochondrial (Homo sapiens) (UniProt P05091); assay: qHTS for Inhibitors of the Aldehyde Dehydrogenase Family (ALDH2) Primary screen (AID 2061308); further: nearly all actives have a fitted effect of over 55% in size
[3] = target: Retinaldehyde dehydrogenase 3 (Homo sapiens) (UniProt P47895); assay: qHTS for Inhibitors of the Aldehyde Dehydrogenase Family (ALDH1A3) Primary screen (AID 2061315)

Sequence of Cellular tumor antigen p53 (Homo sapiens) (P04637 whole entry, looked up): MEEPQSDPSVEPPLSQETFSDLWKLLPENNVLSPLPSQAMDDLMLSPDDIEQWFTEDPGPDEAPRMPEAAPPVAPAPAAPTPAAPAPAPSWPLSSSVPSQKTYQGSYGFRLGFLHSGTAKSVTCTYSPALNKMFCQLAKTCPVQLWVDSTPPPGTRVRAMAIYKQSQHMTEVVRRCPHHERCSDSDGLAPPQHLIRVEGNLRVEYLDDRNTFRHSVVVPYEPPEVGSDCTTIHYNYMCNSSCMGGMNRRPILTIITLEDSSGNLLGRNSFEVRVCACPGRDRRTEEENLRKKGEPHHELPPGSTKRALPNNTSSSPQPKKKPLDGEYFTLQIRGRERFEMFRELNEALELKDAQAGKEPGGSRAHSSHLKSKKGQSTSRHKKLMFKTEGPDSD

CC1=CC(=O)[C@@H](O)[C@]2(C)C3[C@@H](O)[C@@H]4OC(=O)[C@@H]([C@H]4C)[C@]3(C)C(=O)C[C@@H]12 (stereo not given in full)
Potency [1]: 16.6 µM (active)
Potency [2]: inactive
Potency [3]: inactive

Cc1cccc(NC(=O)c2ccc(C(F)(F)F)cc2C(=O)O)n1
activation [1]: 1%
Potency [2]: inactive
Potency [3]: inactive

C=CCN1C[C@H](C)N([C@H](c2ccc(C(=O)N(CC)CC)cc2)c2cccc(OC)c2)C[C@H]1C
activation [1]: -16.4% and -0.333%
activity change, negative = inhibition [2]: -7.89% [at 11.2 µM]
activity change, negative = inhibition [3]: 6.9% [at 11.2 µM]

O=C1N[C@@H](Cc2ccccc2)CN2CCCC[C@@H]12
activation [1]: -9.16%
Potency [2]: inactive
Potency [3]: inactive

CC(=O)O[C@H]1C[C@@H](OC(C)=O)C(C)(C)C2C[C@@H](O)[C@]3(C)C(CC[C@@]4(C)[C@H](C5=CC(=O)OC5O)C[C@H]5O[C@]543)[C@]21C (stereo not given in full)
activation [1]: -6.87%
Potency [2]: inactive
Potency [3]: inactive

COCC1OC(=O)c2coc3c2C1(C)C1=C(C3=O)C2CCC(=O)C2(C)CC1O (stereo not given)
activation [1]: -7.63%
Potency [2]: inactive
Potency [3]: inactive

CC[C@@H]1C[C@H]2CC[C@H](O2)[C@H](C)C(=O)O[C@@H](C)C[C@@H]2CC[C@@H](O2)[C@@H](C)C(=O)O[C@H](C)C[C@H]2CC[C@H](O2)[C@H](C)C(=O)O[C@@H](C)C[C@@H]2CC[C@@H](O2)[C@@H](C)C(=O)O1
activation [1]: -13.7%
Potency [2]: inactive
Potency [3]: inactive

CN1CCCC1CCOC(c1cc2nccc(C(=O)O)c2[nH]1)c1ccccc1Cl (stereo not given)
activation [1]: 4.33%
Potency [2]: inactive
Potency [3]: inactive

C/C=C(\C)C(=O)OC1C(C)OC(OC2C(C)OC(OC3CCC4(C)C(=CCC5C4CCC4(C)C(C(C)OC6OC(COC7OC(CO)C(O)C(O)C7O)C(O)C(O)C6O)CCC54O)C3)CC2OC)C(O)C1OC (stereo not given)
activation [1]: 0.763%
Potency [2]: inactive
Potency [3]: inactive

CC[C@@H](C)[C@@H]1NC(=O)[C@@H]2CCCN2C(=O)[C@@H](CC(O)CCl)OC(=O)CCNC(=O)[C@H](C)N(C)C(=O)[C@H](C(C)C)N(C)C1=O (stereo not given in full) (cyclo([NMeA][βAla][X5]P[aIle][NMeV]))
activation [1]: -10.7%
Potency [2]: inactive
Potency [3]: inactive

CC[C@@H](C)[C@H]1C(=O)O[C@H](C(C)C)C(=O)N(C)[C@@H]([C@@H](C)CC)C(=O)O[C@H](C(C)C)C(=O)N(C)[C@@H]([C@H](C)CC)C(=O)O[C@H](C(C)C)C(=O)N1C
activation [1]: 9.82%
Potency [2]: inactive
Potency [3]: inactive

C[C@H]1CCC[C@H](O)CCC/C=C/c2cc(O)cc(O)c2C(=O)O1
activation [1]: -13%
Potency [2]: inactive
Potency [3]: inactive

CC(=O)O[C@@H]1[C@H]2CC[C@H]3[C@@](C)(O)[C@@H]4C[C@H](O)C(C)(C)[C@@]4(O)[C@H](O)C[C@@]13C[C@@]2(C)O
activation [1]: 6.87%
Potency [2]: inactive
Potency [3]: inactive

C=C(C)[C@H]1O[C@H]2CC[C@@]3(C)[C@@](O)(CC[C@H]4[C@@H]5OC(C)(C)[C@H]6C[C@@H]7C(=C)Cc8c(Cl)cc9[nH]c(c5c9c8[C@@]76O)[C@@]43C)[C@]23O[C@@H]3[C@H]1O
activation [1]: -8.93%
Potency [2]: inactive
Potency [3]: inactive

COc1ccc2c3c4n(c2c1)[C@@H](C=C(C)C)OOC(C)(C)C[C@@H]4N1C(=O)[C@@H]2CCCN2C(=O)[C@]1(O)[C@H]3OCC=C(C)C
activation [1]: 15.3%
Potency [2]: inactive
Potency [3]: inactive

CC(C)(NC(=O)[C@@H](N)Cc1ccc(O)cc1)C(=O)N[C@@H](Cc1cc2ccccc2[nH]1)C(=O)N[C@@H](Cc1ccccc1)C(=O)O (H-Y[Aib][Ala(indol-2-yl)]F-OH)
activation [1]: 7%
activity change, negative = inhibition [2]: -1.78% [at 11.2 µM]
activity change, negative = inhibition [3]: -10.2% [at 11.2 µM]

CC(=O)OC[C@]12C[C@H](OC(C)=O)C(C)=C[C@H]1O[C@@H]1[C@H](O)[C@@H](O)[C@@]2(C)[C@]12CO2
Potency [1]: 0.467 µM (active)
Potency [2]: inactive
Potency [3]: inactive

CC(=O)OC1CC(O)C(C)(C)C2CC(OC(C)=O)C3(C)C(CCC4(C)C(c5ccoc5)C(=O)C5OC543)C12C (stereo not given)
activation [1]: -13%
Potency [2]: inactive
Potency [3]: inactive

C[C@H]1O[C@@H](n2cnc3c(N)ncnc32)C[C@@H]1O
activation [1]: 15%
Potency [2]: inactive
Potency [3]: inactive

CC(=O)O[C@H]1CC[C@H]2[C@@H]3CC[C@H]4CC(=O)C=C(C)[C@]4(C)[C@H]3CC[C@]12C
activation [1]: -6.33%
Potency [2]: inactive
Potency [3]: inactive
